Results on twelve molecules are retold here after PubChem BioAssay (NCI).

“And” between values parts separate entries of the source, which are not always exact repeats. Identical values can stand only once. This is part of a sample that, as a whole, favours compounds with a hit. Of some 83,000 tested, about 20% had one in any assay.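 Negative percent growth values reflect cell death: -40 means 40% of the cells present at the start died, and -100 means all died.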 The source made the active and inactive calls. How the source made its calls: active means growth percent below 10; inactive means the rest.

Test systems include NCI-H23 lung; NCI-H226 lung; NCI-H322M lung; HOP-62 NSCLC; NCI-H460 lung; HOP-92 NSCLC; NCI-H522 lung; A549/ATCC NSCLC; 786-0 renal; COLO 205 colon.
What all share (test): NCI-60 one-dose screen, 48 h (100 = growth as untreated, 0 = no growth, -100 = all killed)
Common to all, as to settings: 10 µM unless noted

With `COc1nc(=O)n(C2C=CC(=O)O2)cc1F` (stereo not given), the growth in the experiment on NCI-H23 lung is 102% (inactive); in the experiment with NCI-H226 lung it was 106% (inactive); with NCI-H322M lung, 102% (inactive); in the experiment on HOP-62 NSCLC it was 110% (inactive); with NCI-H460 lung it was 110% (inactive); with HOP-92 NSCLC, 87.8% (inactive). Further, the growth in the experiment on NCI-H522 lung was 39.1% (inactive); in the experiment with A549/ATCC NSCLC, 123% (inactive); with 786-0 renal it was 92.5% (inactive); in the experiment on COLO 205 colon, 46.5% (inactive).
Take `COCCOc1cc2ncnc(N3CCN(S(=O)(=O)c4ccccc4Cl)CC3)c2cc1OCCOC`: the growth is 85.8% (inactive) in the experiment with NCI-H23 lung; 95.5% (inactive) in the experiment on NCI-H226 lung; 98.3% (inactive) in the experiment on NCI-H322M lung; 90.4% (inactive) in the experiment on HOP-62 NSCLC; 103% (inactive) in the experiment with NCI-H460 lung; 75.6% (inactive) in the experiment with HOP-92 NSCLC. For the same molecule, the growth with NCI-H522 lung is 65.8% (inactive); in the experiment with A549/ATCC NSCLC it was 86.7% (inactive); in the experiment with 786-0 renal it was 89.2% (inactive); in the experiment with COLO 205 colon it was 96.8% (inactive).
With `NS(=O)(=O)OCC1OC(n2cnc3cncnc32)C(O)C1O` (stereo not given), the growth in the experiment on NCI-H23 lung was 6.16% [0.1 µM] (active) and 3.98% [0.1 µM] (active); in the experiment with NCI-H226 lung it was 16.8% [0.1 µM] (inactive); with NCI-H322M lung, -26.7% [0.1 µM] (active) and 12.1% [0.1 µM] (inactive); with HOP-62 NSCLC it was -21.5% [0.1 µM] (active) and -12.7% [0.1 µM] (active); with NCI-H460 lung it was 2.5% [0.1 µM] (active) and 0.409% [0.1 µM] (active); in the experiment with HOP-92 NSCLC, 10.2% [0.1 µM] (inactive) and 3.58% [0.1 µM] (active). Further, the growth was 2.73% [0.1 µM] (active) and -11.8% [0.1 µM] (active) in the experiment on NCI-H522 lung; 11.1% [0.1 µM] (inactive) and 13.4% [0.1 µM] (inactive) in the experiment on A549/ATCC NSCLC; 8.57% [0.1 µM] (active) and 11.9% [0.1 µM] (inactive) with 786-0 renal; 32.2% [0.1 µM] (inactive) and 27.1% [0.1 µM] (inactive) in the experiment with COLO 205 colon.
Turning to `Cc1ccc(-c2nc3nc(-c4ccccc4)nc(N4CCN(S(=O)(=O)c5ccccc5)CC4)c3o2)cc1`, the growth in the experiment on NCI-H23 lung is 88.3% (inactive); in the experiment with NCI-H226 lung, 76.5% (inactive); in the experiment with NCI-H322M lung, 101% (inactive); in the experiment with HOP-62 NSCLC, 72.3% (inactive); with NCI-H460 lung, 73.3% (inactive); in the experiment with HOP-92 NSCLC it was 95.1% (inactive). Moreover, the growth with NCI-H522 lung was 72.9% (inactive); in the experiment on A549/ATCC NSCLC it was 91.5% (inactive); in the experiment on 786-0 renal, 61% (inactive); in the experiment with COLO 205 colon, 125% (inactive).
On to `CC(C)(C)c1cc(NC(=O)Nc2ccc(-c3cn4c(n3)sc3cc(OCCN5CCOCC5)ccc34)cc2)no1`, for which the growth in the experiment with NCI-H23 lung was 23.9% (inactive) and 42.6% (inactive); with NCI-H226 lung, 17.8% (inactive); in the experiment with NCI-H322M lung it was 34.9% (inactive) and 54.5% (inactive); in the experiment with HOP-62 NSCLC, 35.7% (inactive) and -26.2% (active); in the experiment on NCI-H460 lung it was -10.7% (active) and 10.4% (inactive); in the experiment with HOP-92 NSCLC, -2.21% (active) and -1.85% (active). Further, the growth is -3.14% (active) and 10.6% (inactive) in the experiment on NCI-H522 lung; 28.3% (inactive) and 17.3% (inactive) in the experiment on A549/ATCC NSCLC; -9.92% (active) and 7.85% (active) in the experiment with 786-0 renal; 10.7% (inactive) and -43.9% (active) in the experiment with COLO 205 colon.
On to `Cc1nc2sc(C(=O)Nc3cccc4ncccc34)c(N)c2cc1C(C)O` (stereo not given), for which the growth was 80.4% (inactive) with NCI-H23 lung; 85.1% (inactive) in the experiment on NCI-H226 lung; 79.7% (inactive) in the experiment on NCI-H322M lung; 68.1% (inactive) with HOP-62 NSCLC; 80.9% (inactive) in the experiment with NCI-H460 lung; 70.5% (inactive) in the experiment with HOP-92 NSCLC. Further, the growth with NCI-H522 lung was 34.7% (inactive); with A549/ATCC NSCLC, 81.3% (inactive); with 786-0 renal, 86.2% (inactive); with COLO 205 colon, 107% (inactive).
On to `O=C1C=C(Nc2ccccc2)c2ncccc2C1=O`, for which the growth in the experiment on NCI-H23 lung was -43.1% (active); in the experiment with NCI-H226 lung it was -46.6% (active); with NCI-H322M lung it was -97.5% (active); in the experiment with HOP-62 NSCLC, -90.4% (active); in the experiment on NCI-H460 lung, -69.4% (active); in the experiment on HOP-92 NSCLC it was -79.9% (active). Also, the growth with NCI-H522 lung was -75.3% (active); in the experiment with A549/ATCC NSCLC, -49% (active); in the experiment with 786-0 renal, -91.9% (active); in the experiment on COLO 205 colon, -76.6% (active).
For the molecule `COc1ccc(/C(C)=C(\c2ccc(OCCN3CCOCC3)cc2)c2ccc(OC(=O)C3CCCCC3)cc2)cc1`, the growth was 101% (inactive) with NCI-H23 lung; 113% (inactive) with NCI-H226 lung; 99.5% (inactive) with NCI-H322M lung; 108% (inactive) in the experiment on HOP-62 NSCLC; 107% (inactive) with NCI-H460 lung; 109% (inactive) in the experiment with HOP-92 NSCLC. Further, the growth in the experiment on NCI-H522 lung was 104% (inactive); with A549/ATCC NSCLC, 106% (inactive); with 786-0 renal, 104% (inactive); with COLO 205 colon, 110% (inactive).
With `CCCO/N=C/c1ccccn1`, the growth in the experiment with NCI-H23 lung is 105% (inactive) and 96.6% (inactive); with NCI-H226 lung, 99.2% (inactive) and 100% (inactive); with NCI-H322M lung, 112% (inactive); in the experiment on HOP-62 NSCLC it was 104% (inactive) and 88.2% (inactive); with NCI-H460 lung it was 105% (inactive) and 109% (inactive); in the experiment on HOP-92 NSCLC, 105% (inactive). Moreover, the growth was 94.8% (inactive) and 87.3% (inactive) in the experiment on NCI-H522 lung; 97.5% (inactive) and 104% (inactive) in the experiment with A549/ATCC NSCLC; 107% (inactive) and 101% (inactive) in the experiment with 786-0 renal; 112% (inactive) and 108% (inactive) with COLO 205 colon.
Consider `C/C=C(\C)C(=O)N[C@H]1CC[C@]2(C)C3CC[C@@]4(C)C(CC[C@@H]4C(C)N(C)C)C3CCC2[C@H]1OC(C)=O` (stereo not given in full), for which the growth in the experiment on NCI-H23 lung is -8.02% (active); with NCI-H226 lung, -2.69% (active); in the experiment with NCI-H322M lung it was -48.5% (active); in the experiment on HOP-62 NSCLC, -60% (active); in the experiment with NCI-H460 lung, -86.4% (active); in the experiment on HOP-92 NSCLC it was -49.4% (active). The growth in the experiment on NCI-H522 lung was 6.83% (active); in the experiment on A549/ATCC NSCLC, -17.8% (active); with 786-0 renal, -88.8% (active); in the experiment on COLO 205 colon it was -90.7% (active).
For the molecule `O/N=C(/c1ccccc1)c1ccc2c3c(cccc13)CC2`, the growth in the experiment with NCI-H23 lung was 97.3% (inactive) and 95.1% (inactive); with NCI-H226 lung, 100% (inactive); with NCI-H322M lung, 106% (inactive) and 102% (inactive); with HOP-62 NSCLC, 93.1% (inactive) and 94.1% (inactive); in the experiment on NCI-H460 lung, 87.6% (inactive) and 96.7% (inactive); in the experiment with HOP-92 NSCLC it was 49.4% (inactive) and 64.9% (inactive). Besides, the growth with NCI-H522 lung is 88.3% (inactive) and 89.6% (inactive); in the experiment on A549/ATCC NSCLC it was 73.8% (inactive) and 94.4% (inactive); with 786-0 renal, 88.4% (inactive) and 92.1% (inactive); in the experiment on COLO 205 colon it was 117% (inactive) and 103% (inactive).
With `COC1=CC(c2ccc[nH]2)=N/C1=C\c1[nH]c(C)c(C(=O)Oc2ccccc2)c1C`, the growth is -32.9% (active) in the experiment with NCI-H23 lung; -39.8% (active) in the experiment on NCI-H226 lung; -13.1% (active) in the experiment on NCI-H322M lung; -22.2% (active) with HOP-62 NSCLC; -31.2% (active) in the experiment on NCI-H460 lung; -35.4% (active) in the experiment with HOP-92 NSCLC. In addition, the growth was -64% (active) with NCI-H522 lung, -44.1% (active) in the experiment on A549/ATCC NSCLC, -44.1% (active) with 786-0 renal and -81.4% (active) in the experiment with COLO 205 colon.
